Results taken from PubChem BioAssay.
Several values for one entry are separate records, joined by “and”; a condition that tells them apart may be missing. Equal entries are not always repeated. Results filed as inconclusive are left out. Activity calls are given as the source filed them.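 Rule for the calls, unless noted: active = compounds whose cell count with miR-34 switched on is under 0.7 times the count with it off; inactive = the rest.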

Key:
[1] = compounds altering viability of human ES cells (AID 493140; call rule not given here;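 note: cells exposed to compounds for four days before counting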); conditions: human embryonic stem cell survival screen; stronger effect = higher value
[2] = P. berghei load reduction in hepatocytes – cell-based, HepG2, luciferase luminescence, HepG2 viability, primary screen (AID 624349; in the data active = parasite load remaining mostly below about 12%, no sharp cut-off; inactive = mostly above about 10%;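 note: 100% = mean of DMSO negative control wells on the same plate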); conditions: P. berghei liver stage in HepG2, luciferase luminescence, concentration not given here; parasite load remaining: stronger effect = lower value; viability: measured here: HepG2 viability without parasites
[3] = viability loss with induced miR-34 in A549 – imaging, A549 dox-inducible miR-34, nuclei and caspase counts, primary screen (AID 1347080); conditions: A549 miR-34 inducible, Hoechst nuclei count, 48 h
[4] = MELAS cybrid and Rieske KO viability enhancers – cell-based, MELAS cybrids, Rieske KO mouse fibroblasts, CellTiter-Glo, primary screen (AID 1508586;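 active = mean z-score across replicates of 1.96 or higher in either the MELAS or the Rieske mutant cell line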;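 note: z relative to plate mean and SD of compound and empty wells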); conditions: low glucose
[5] = tested on: Hepatitis C virus NS3 helicase; assay: blockers of NS3h binding to ssDNA – biochemical, fluorescence polarization, LOPAC1280 library, primary screen (AID 687035; in the data active = inhibition above about 37%); conditions: Purified HCV NS3 helicase, Cy5-dT15 ssDNA binding fluorescence polarization; stronger effect = higher value; concentration not given here
[6] = compounds altering Cy5-DNA-NS3h complex signal – biochemical, LOPAC1280, artefact control for HCV NS3 helicase inhibitor project (AID 687037; call rule not given here); conditions: Cy5-DNA-NS3h complex fluorescence interference counterscreen
[7] = galactose survival enhancers in mitochondrial complex I cybrids – cell-based, galactose medium, ATP luminescence, primary screen (AID 1645843;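 active = z-score of at least 1.8 in each of two replicates, scored against plate mean and spread of sample wells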;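 note: positive z means more ATP and so rescue of galactose-driven cybrid death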); conditions: complex I mutant cybrid cells, 72 h, stronger effect = higher value
[8] = target: ATP-dependent translocase ABCB1 (Homo sapiens) (UniProt P08183); assay: P-glycoprotein substrate transport blockade – cell-based (AID 377; in the data active = fluorescence slope change above about 50%); conditions: MDR1-expressing cells, fluorescent substrate accumulation slope; stronger effect = higher value; concentration not given here
[9] = measured here: relative caspase fold change +Dox/-Dox
[10] = measured here: total cells with miR-34 induction, stronger effect = lower value
[11] = measured here: total cells without miR-34 induction
[12] = MELAS cybrid survival, CellTiter-Glo 48 h, stronger effect = higher value
[13] = Rieske KO mouse fibroblast survival, CellTiter-Glo 72 h
[14] = stronger effect = lower value, cell number ratio, induced over uninduced

Chain of ATP-dependent translocase ABCB1 (Homo sapiens) (P08183 whole entry, looked up): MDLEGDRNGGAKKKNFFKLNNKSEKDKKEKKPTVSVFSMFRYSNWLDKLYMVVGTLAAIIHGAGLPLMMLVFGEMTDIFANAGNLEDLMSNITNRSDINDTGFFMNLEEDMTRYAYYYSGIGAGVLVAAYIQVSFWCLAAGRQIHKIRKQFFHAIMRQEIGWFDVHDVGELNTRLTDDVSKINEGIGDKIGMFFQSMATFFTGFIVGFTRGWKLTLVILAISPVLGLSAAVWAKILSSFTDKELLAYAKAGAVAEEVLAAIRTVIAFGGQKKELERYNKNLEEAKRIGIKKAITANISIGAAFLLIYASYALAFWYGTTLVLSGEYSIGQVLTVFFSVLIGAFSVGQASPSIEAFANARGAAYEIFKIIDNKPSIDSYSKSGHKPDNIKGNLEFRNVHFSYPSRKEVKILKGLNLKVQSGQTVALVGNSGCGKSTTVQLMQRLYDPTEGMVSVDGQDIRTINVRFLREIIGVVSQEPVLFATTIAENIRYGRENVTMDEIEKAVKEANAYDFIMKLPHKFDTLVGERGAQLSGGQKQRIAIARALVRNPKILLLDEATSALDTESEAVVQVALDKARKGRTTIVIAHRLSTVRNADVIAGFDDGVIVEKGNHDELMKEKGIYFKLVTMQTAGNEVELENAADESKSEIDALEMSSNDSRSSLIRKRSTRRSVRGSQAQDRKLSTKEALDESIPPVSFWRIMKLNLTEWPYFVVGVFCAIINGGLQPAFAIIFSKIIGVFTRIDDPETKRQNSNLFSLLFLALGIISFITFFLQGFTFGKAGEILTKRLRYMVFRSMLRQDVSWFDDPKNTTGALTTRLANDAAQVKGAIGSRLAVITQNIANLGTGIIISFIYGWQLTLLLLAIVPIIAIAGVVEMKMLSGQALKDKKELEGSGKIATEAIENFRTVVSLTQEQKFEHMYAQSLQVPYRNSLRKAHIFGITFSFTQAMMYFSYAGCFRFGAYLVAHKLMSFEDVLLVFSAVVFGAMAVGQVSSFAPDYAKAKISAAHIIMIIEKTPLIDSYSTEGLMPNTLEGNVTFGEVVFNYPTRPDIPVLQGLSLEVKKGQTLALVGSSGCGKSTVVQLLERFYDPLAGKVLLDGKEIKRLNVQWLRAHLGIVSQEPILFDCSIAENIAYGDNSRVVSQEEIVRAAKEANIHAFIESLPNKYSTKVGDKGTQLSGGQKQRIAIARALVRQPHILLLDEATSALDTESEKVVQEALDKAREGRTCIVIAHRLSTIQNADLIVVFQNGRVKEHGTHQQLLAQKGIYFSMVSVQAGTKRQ

SMILES	survival [1]	parasite load remaining [2]	viability [2]	fold change ([3]; stronger effect = lower value)	fold change [3, 9]	cell count [3, 10]	cell count [3, 11]	z-score [4, 12]	z-score [4, 13]	inhibition [5]	fluorescence ratio (interference) [6]	fold change [3, 14]	z-score [7]	fluorescence slope change [8]
C[C@]12CCC(=O)C=C1CC[C@@H]1[C@@H]2C(=O)C[C@]2(C)C(=O)CC[C@@H]12	4.17 (inactive)	81.1% (inactive)	96.5%	0.907 (inactive)	0.858	9500	10500	0.15 (inactive)	-0.446					
CN[C@@H]1[C@@H](O)[C@@H](O[C@@H]2[C@@H](O)[C@H](O[C@H]3O[C@H]([C@@H](C)NC)CC[C@H]3N)[C@@H](N)C[C@H]2N)OC[C@]1(C)O (tested in a mixture with another compound)	18.8 (inactive)	54.7% (inactive) and 51.8% (inactive)	60.6% and 91.5%	1.02 (inactive)	0.941	8090	7960	-0.902 (inactive)	-0.563					
CCCCCN(C)CCC(O)(P(=O)(O)O)P(=O)(O)O					0.937 and 1.66	10500 and 8850	10800 and 10200	-0.786 (inactive) and -0.235 (inactive)	0.068 and -1.03	-2% (inactive)	1 (inactive)	0.977 (inactive) and 0.868 (inactive)	0.42 (inactive) and 0.08 (inactive)	
O=C1OCCN1N=Cc1ccc([N+](=O)[O-])o1	4.33 (inactive)	34.2% (inactive)	103%		1.27	7950	9150	-1.23 (inactive)	-1.17			0.869 (inactive)		82.1% (active)
C[C@]12CC[C@H](O)C[C@H]1CC[C@@H]1[C@@H]2CC[C@]2(C)[C@@H](C3=CC(=O)OC3)CC[C@]12O	11.7 (inactive)	-9.15% (inactive) and 10.4% (inactive)	40.6% and 30.9%	0.981 (inactive)	1.54	557	568	-0.147 (inactive)	0.0544					80.1% (active)
CC(=O)OCC(=O)[C@H]1CC[C@H]2[C@@H]3CC[C@H]4C[C@H](O)CC[C@]4(C)[C@H]3C(=O)C[C@]12C	32.2 (inactive)	133% (inactive)	77.5%	0.969 (inactive)	0.588	8940	9230	-0.0226 (inactive)	0.294					
CCC1=C[C@@H]2CN3CCc4c([nH]c5ccccc45)[C@@](C(=O)OC)(C2)[C@@H]13		9.8% (inactive)	47.4%		1.22 and 0.88	8480 and 6230	8930 and 7580	-0.196 (inactive) and 0.501 (inactive)	-0.315 and -0.157			0.949 (inactive) and 0.823 (inactive)		
C=C(C)[C@@H]1C2C(=O)O[C@H]1[C@H]1OC(=O)[C@@]34OC3C[C@]2(O)[C@@]14C (some centres undefined)		103% (inactive)	99.2%		0.911	8720	9830	0.399 (inactive)	0.218			0.887 (inactive)		
C=CCN1CC[C@]23c4c5ccc(O)c4O[C@H]2/C(=N/N=C2\CC[C@@]4(O)[C@H]6Cc7ccc(O)c8c7[C@@]4(CCN6CC=C)[C@H]2O8)CC[C@@]3(O)[C@H]1C5		8.58% (inactive)	59%	0.791 (inactive)	1.27	7760	9820	-0.547 (inactive)	-0.931				-1.6 (inactive)	
CN1CCC(c2ccc(F)cc2)C(COc2ccc3c(c2)OCO3)C1 (centres undefined)					1.59	7350	8110					0.906 (inactive)	-1.4 (inactive)	
CCCCC(C#N)(Cn1cncn1)c1ccc(Cl)cc1 (centres undefined)		18.9% (inactive)	67.5%	0.938 (inactive)	1.46	9220	9830	0.49 (inactive)	-0.243				0.815 (inactive)	
CCC(=O)OC(Cc1ccccc1)(c1ccccc1)C(C)CN(C)C (centres undefined)	8.25 (inactive)	85.5% (inactive)	74.7%	0.896 (inactive)	0.845	9110	10200	0.276 (inactive)	-0.451					
C[C@]12CC[C@H](O)C[C@H]1CC[C@@H]1[C@@H]2C[C@@H](O)[C@]2(C)[C@@H](C3=CC(=O)OC3)CC[C@]12O	8.33 (inactive)	0.32% (inactive)	57%	0.713 (inactive)	1.4	550	772	2.02 (active)	-0.935					
COc1cc2c(cc1OC)[C@@]13CCN4CC5=CCOC6CC(=O)N2C1C6C5CC43 (some centres undefined)					1.53	8280	8360					0.989 (inactive)	-0.335 (inactive)	
Clc1ccc(C(Cn2ccnc2)OCc2csc3c(Cl)cccc23)c(Cl)c1 (centres undefined)	10.7 (inactive)	93.3% (inactive) and 30.9% (inactive)	80.2% and 95%	0.952 (inactive) and 0.861 (inactive)	0.728 and 1	7030 and 8370	7390 and 9720	0.182 and 1.75 (inactive)	2.82 and 1.72					
C[C@]12CCC(O)CC1=CCC1C2CC[C@@]2(C)C1CC[C@]2(C)O (some centres undefined)				0.929 (inactive)	1.41	9340	10100						-0.34 (inactive)	
CCC1(C)CC(=O)NC(=O)C1	3.92 (inactive)	94.7% (inactive)	101%	0.856 (inactive) and 0.868 (inactive)	1.33 and 1.2	8070 and 7990	9420 and 9200	-0.143 (inactive) and 0.0597 (inactive)	-0.288 and -0.916					
CN1[C@@H]2CC[C@H]1CC(OC1c3ccccc3CCc3ccccc31)C2 (some centres undefined)		67% (inactive)	69.7%		0.451	8290	9070	-1.44 (inactive)	0.907			0.913 (inactive)		
